PubChem BioAssay (NCATS)
Inconclusive results are not listed. The source made the active and inactive calls. The call rests on the fitted dose curve; in most records, active means well fitted curve in the direction sought with a large enough effect; inconclusive means small, poorly fitted or top-dose-only effect, or another doubt; inactive means no such curve, though single readings can be large; an effect the other way counts as inactive or inconclusive.

Tests used:
[1] = qHTS of pediatric cancer cell lines to identify multiple opportunities for drug repurposing: Primary screen for SK-N-SH cells (AID 1347098); further: nearly all actives have a fitted effect of over 65% in size; further: potency means the concentration at half of the fitted maximal effect
Summary of the method: (§1)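 Cells (500-1,000/well) rested 5 h, then received compounds for 48 h; metabolically active cells were measured by CellTiter-Glo luminescence. Final concentrations spanned up to 46 µM (MIPE, 11-point) or 0.59 nM-46 µM (NPC, 8-point) in primary screens, 11-point in follow-ups.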

[2] = qHTS of pediatric cancer cell lines to identify multiple opportunities for drug repurposing: Primary screen for NB1643 cells (AID 1347099); further: nearly all actives have a fitted effect of over 50% in size; further: potency means the concentration at half of the fitted maximal effect
Summary of the method: (§2)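 Cells plated at 500-1,000/well in growth medium, compounds added after 5 h. MIPE tested at 11 points (from 0.78 nM), NPC at 8 points (from 0.59 nM). CellTiter-Glo luminescence after 48 h; concentration-response curves from primary screen.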

[3] = qHTS of pediatric cancer cell lines to identify multiple opportunities for drug repurposing: Primary screen for LAN-5 cells (AID 1347100)
Summary of the method: as §1

[4] = qHTS of pediatric cancer cell lines to identify multiple opportunities for drug repurposing: Primary screen for BT-12 cells (AID 1347101); further: nearly all actives have a fitted effect of over 25% in size; further: potency means the concentration at half of the fitted maximal effect
Summary of the method: as §1

[5] = qHTS of pediatric cancer cell lines to identify multiple opportunities for drug repurposing: Primary screen for Rh18 cells (AID 1347102); further: nearly all actives have a fitted effect of over 65% in size
Summary of the method: as §1

[6] = qHTS of pediatric cancer cell lines to identify multiple opportunities for drug repurposing: Primary screen for OHS-50 cells (AID 1347103); further: nearly all actives have a fitted effect of over 40% in size; further: potency means the concentration at half of the fitted maximal effect
Summary of the method: as §1

[7] = qHTS of pediatric cancer cell lines to identify multiple opportunities for drug repurposing: Primary screen for RD cells (AID 1347104); further: nearly all actives have a fitted effect of over 55% in size; further: potency means the concentration at half of the fitted maximal effect
Summary of the method: as §2

[8] = qHTS of pediatric cancer cell lines to identify multiple opportunities for drug repurposing: Primary screen for MG 63 (6-TG R) cells (AID 1347105); further: nearly all actives have a fitted effect of over 50% in size
Summary of the method: as §2

[9] = qHTS of pediatric cancer cell lines to identify multiple opportunities for drug repurposing: Primary screen for control Hh wild type fibroblast cells (AID 1347106);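 further: series mostly up to about 46 µM; a drop in luminescence marks cytotoxicity and a rise apparent proliferation; nearly all actives have a fitted effect of over 55% in size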
Summary of the method: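 Viability after 48 h compound treatment at 37C, 500-1,000 cells/well, read as ATP luminescence with CellTiter-Glo. Primary screens used 11-point (MIPE, 0.78 nM-46 µM) or 8-point (NPC, 0.59 nM-46 µM) final concentrations; follow-up screens used 11-point dilutions.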

[10] = qHTS of pediatric cancer cell lines to identify multiple opportunities for drug repurposing: Primary screen for Saos-2 cells (AID 1347097); further: nearly all actives have a fitted effect of over 40% in size; further: potency means the concentration at half of the fitted maximal effect
Summary of the method: as §2

Measured: Potency

CC(=O)NCCCCCC(=O)O
not listed: [10]
inactive: all other assays above

O=C(Oc1cccc2cccnc12)c1ccccc1
active: [10] 15 µM | [4] 6.17 µM
inactive: [9]

c1ccc(-c2nc[nH]c2-c2ccccc2)cc1
not listed: [5] | [6] | [10]
inactive: all other assays above

CNCCc1ccccn1
not listed: [10]
inactive: all other assays above

CCCCC(CC)CN1CN(CC(CC)CCCC)CC(C)(N)C1 (stereo not drawn)
not listed: [4] | [6] | [10]
inactive: all other assays above

O=C(N/N=C/c1ccc([N+](=O)[O-])o1)c1ccc(O)cc1
active: [4] 13.8 µM
inactive: [10] | [8] | [9]

CCOC(=O)Nc1ccc2c(c1)N(C(=O)CCN1CCOCC1)c1ccccc1S2
not listed: [7] | [8] | [10]
inactive: all other assays above

O=C1C(=O)c2ccccc2C(O)=C1C1CCC(c2ccc(Cl)cc2)CC1 (stereo not drawn)
not listed: [10]
inactive: all other assays above

CCCCN1C[C@H](O)[C@@H](O)[C@H](O)[C@H]1CO
not listed: [8] | [10]
inactive: all other assays above

CC(C)(Cc1c[nH]c2ccccc12)NCC(O)COc1ccccc1C#N (stereo not drawn)
inactive: [10] | [2] | [8] | [9]

CCNC(=O)NCc1cccc(Cl)c1
not listed: [8] | [10]
inactive: all other assays above

COc1cc([C@H]2Oc3cc([C@H]4Oc5cc(O)cc(O)c5C(=O)[C@@H]4O)ccc3O[C@@H]2CO)ccc1O
not listed: [10]
inactive: all other assays above

N[C@H](C(=O)O)[C@@H](O)c1ccc(O)c(O)c1
not listed: [1] | [3]
inactive: all other assays above

OC[C@H]1O[C@@H](Oc2ccc(O)cc2)[C@H](O)[C@@H](O)[C@@H]1O
not listed: [10]
inactive: all other assays above

COc1cc(C(=O)NCc2ccc(OCCN(C)C)cc2)cc(OC)c1OC
not listed: [3] | [8] | [10]
inactive: all other assays above

O=C(c1ccc(F)cc1)C1CCN(CCn2c(=S)[nH]c3ccccc3c2=O)CC1
inactive: [10] | [3] | [5] | [8] | [9]

CCC1Nc2cc(Cl)c(S(N)(=O)=O)cc2S(=O)(=O)N1 (stereo not drawn)
not listed: [10]
inactive: all other assays above

NC(=O)c1ccccc1O
not listed: [8] | [10]
inactive: all other assays above

CCOC(=O)c1c(N)sc2c1CCN(Cc1ccccc1)C2
active: [4] 17.4 µM | [6] 17.4 µM
inactive: [10] | [2] | [8] | [9]

CCCCC(CC)COC(=O)/C=C/c1ccc(OC)cc1 (stereo not drawn)
not listed: [1] | [3] | [6]
inactive: all other assays above

CN(C)CCC[C@@]1(c2ccc(F)cc2)OCc2cc(C#N)ccc21
inactive: [10] | [2] | [4] | [5] | [6] | [9]

CN1CCC[C@@H]1CCO[C@](C)(c1ccccc1)c1ccc(Cl)cc1
inactive: [2] | [9]
active: [10] 21.1 µM | [4] 27.6 µM | [6] 15.5 µM | [7] 26.6 µM

CC(=O)Nc1ccc(OCC(O)CNC(C)C)cc1 (stereo not drawn)
not listed: [1] | [2]
inactive: all other assays above

CO[C@H]1C=CO[C@@]2(C)Oc3c(C)c(O)c4c(O)c(c(/C=N/N5CCN(C)CC5)c(O)c4c3C2=O)NC(=O)/C(C)=C\C=C[C@H](C)[C@H](O)[C@@H](C)[C@@H](O)[C@@H](C)[C@H](OC(C)=O)[C@@H]1C
inactive: [2] | [3] | [6] | [7] | [8]

CCOC(=O)[C@@](C)(N)Cc1ccc(O)c(O)c1
active: [2] 23.7 µM
inactive: [5] | [9]

CNCCCCOc1ccccc1Cc1ccccc1
active: [1] 24.4 µM | [6] 17.4 µM | [7] 23.7 µM
inactive: [9]

N/C(=N\N=C\c1ccc(Cl)cc1)N/N=C/c1ccc(Cl)cc1
inactive: [2] | [4] | [9]
